Inconclusive results are not listed. Active and inactive are the calls of the source. Calls come from the whole dose curve; as a rule, active = well fitted curve in the direction sought with a large enough effect; inconclusive = small, poorly fitted or top-dose-only effect, or another doubt; inactive = no such curve, though single readings can be large; an effect the other way counts as inactive or inconclusive.

A short description of test [1]: Quantitative High-Throughput drug screen in 47 multiple myeloma cell lines against the NCATS MIPE library collection: KHM11_PLB cell viability assay (AID 1918962). Note: nearly all actives have a fitted effect of over 35% in size. Note: potency is the fitted concentration of half-maximal effect. Put shortly: (§1)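 CellTiter-Glo luminescence (ATP) after 48 h compound exposure, 37C/5% CO2; 500 cells/well; MIPE 4.0 approved/investigational drugs pinned in; DMSO = 100%, media only = 0% viability.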
Test [2] in a line: Quantitative High-Throughput drug screen in 47 multiple myeloma cell lines against the NCATS MIPE library collection: JIM3_ECACC cell viability assay (AID 1918963; note: nearly all actives have a fitted effect of over 35% in size; note: potency is the fitted concentration of half-maximal effect). Put shortly: as §1
A short description of test [3]: Quantitative High-Throughput drug screen in 47 multiple myeloma cell lines against the NCATS MIPE library collection: H1112_PLB cell viability assay (AID 1918967; note: nearly all actives have a fitted effect of over 30% in size; note: potency is the fitted concentration of half-maximal effect). Put shortly:
(§2)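 Luminescent ATP measurement with CellTiter-Glo gives viability, scaled between DMSO-only wells (100%) and media-only wells (0%). Cells, 500 per well, faced library compounds for 48 hours at 37C.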

Test [4] in a line: Quantitative High-Throughput drug screen in 47 multiple myeloma cell lines against the NCATS MIPE library collection: KMS12PE_JCRB cell viability assay (AID 1918972). Note: nearly all actives have a fitted effect of over 30% in size. Note: potency is the fitted concentration of half-maximal effect. Put shortly:
(§3)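 Myeloma cells (500 per well) were exposed to MIPE 4.0 compounds by pin transfer and incubated 48 hours at 37C, 5% CO2. Viability was read as ATP by CellTiter-Glo luminescence, normalised to DMSO (100%) and media-only (0%) wells.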

Test [5] can be described thus: Quantitative High-Throughput drug screen in 47 multiple myeloma cell lines against the NCATS MIPE library collection: KMS26_JCRB cell viability assay (AID 1918975). Note: nearly all actives have a fitted effect of over 45% in size. Note: potency is the fitted concentration of half-maximal effect. Put shortly:
(§4)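 We plated 500 myeloma cells per well, pinned in MIPE 4.0 compounds, and incubated for 48 hours at 37C. ATP was then quantified with CellTiter-Glo, with DMSO and media-only wells defining 100% and 0%.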

Test [6] can be described thus: Quantitative High-Throughput drug screen in 47 multiple myeloma cell lines against the NCATS MIPE library collection: NCIH929_DSMZ cell viability assay (AID 1918978). Note: nearly all actives have a fitted effect of over 35% in size. Note: potency is the fitted concentration of half-maximal effect. Put shortly:
(§5)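 Myeloma cells (500/well) treated with MIPE 4.0 compounds for 48 h at 37 °C, 5% CO2. Viability read as ATP via CellTiter-Glo luminescence after 5 min at RT; DMSO-only wells = 100%, media-only = 0% viability.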

A short description of test [7]: Quantitative High-Throughput drug screen in 47 multiple myeloma cell lines against the NCATS MIPE library collection: MM1S_ATCC cell viability assay (AID 1918980). Note: nearly all actives have a fitted effect of over 45% in size. Note: potency is the fitted concentration of half-maximal effect. Put shortly:
as §5

Test [8] can be described thus: Quantitative High-Throughput drug screen in 47 multiple myeloma cell lines against the NCATS MIPE library collection: MM1R_ATCC cell viability assay (AID 1918981). Note: nearly all actives have a fitted effect of over 35% in size. Note: potency is the fitted concentration of half-maximal effect. Put shortly:
as §5

Test [9] in a line: Quantitative High-Throughput drug screen in 47 multiple myeloma cell lines against the NCATS MIPE library collection: INA6_PLB cell viability assay (AID 1918965; note: nearly all actives have a fitted effect of over 55% in size; note: potency is the fitted concentration of half-maximal effect). Put shortly: as §3
Test [10] is described as follows: Quantitative High-Throughput drug screen in 47 multiple myeloma cell lines against the NCATS MIPE library collection: Karpas25_ECACC cell viability assay (AID 1918968; note: nearly all actives have a fitted effect of over 35% in size; note: potency is the fitted concentration of half-maximal effect). Put shortly:
as §2

A short description of test [11]: Quantitative High-Throughput drug screen in 47 multiple myeloma cell lines against the NCATS MIPE library collection: KMS12BM_JCRB cell viability assay (AID 1918971). Note: nearly all actives have a fitted effect of over 35% in size. Note: potency is the fitted concentration of half-maximal effect. Put shortly: as §4
The nature of test [12]: Quantitative High-Throughput drug screen in 47 multiple myeloma cell lines against the NCATS MIPE library collection: MMM1_PLB cell viability assay (AID 1918976). Note: nearly all actives have a fitted effect of over 35% in size. Note: potency is the fitted concentration of half-maximal effect. Put shortly:
as §5

Test [13] in a line: Quantitative High-Throughput drug screen in 47 multiple myeloma cell lines against the NCATS MIPE library collection: MOLP8_DSMZ cell viability assay (AID 1918977). Note: nearly all actives have a fitted effect of over 45% in size. Note: potency is the fitted concentration of half-maximal effect. Put shortly: as §5
A short description of test [14]: Quantitative High-Throughput drug screen in 47 multiple myeloma cell lines against the NCATS MIPE library collection: OCIMY1_PLB cell viability assay (AID 1918979). Note: nearly all actives have a fitted effect of over 35% in size. Note: potency is the fitted concentration of half-maximal effect. Put shortly: as §5
Test [15] in a line: Quantitative High-Throughput drug screen in 47 multiple myeloma cell lines against the NCATS MIPE library collection: KMS27_JCRB cell viability assay (AID 1918970). Note: nearly all actives have a fitted effect of over 30% in size. Note: potency is the fitted concentration of half-maximal effect. Put shortly: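 ATP-based viability (CellTiter-Glo luminescence) is measured in cells treated 48 h with approved and investigational drugs at 37 °C. Controls are DMSO-only wells for full viability and media-only wells for none.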

Test [16] is described as follows: Quantitative High-Throughput drug screen in 47 multiple myeloma cell lines against the NCATS MIPE library collection: JIM1_ECACC cell viability assay (AID 1918964; note: potency is the fitted concentration of half-maximal effect). Put shortly: as §2
Test [17] in a line: Quantitative High-Throughput drug screen in 47 multiple myeloma cell lines against the NCATS MIPE library collection: KMS20_JCRB cell viability assay (AID 1918973). Note: nearly all actives have a fitted effect of over 45% in size. Note: potency is the fitted concentration of half-maximal effect. Put shortly:
as §2

Test [18] in a line: Quantitative High-Throughput drug screen in 47 multiple myeloma cell lines against the NCATS MIPE library collection: KMS21BM_JCRB cell viability assay (AID 1918974). Note: potency is the fitted concentration of half-maximal effect. The following applies: ATP luminescence, 48 h; viability: at 45.8 µM (top of the series). Put shortly: as §2
A short description of test [19]: Quantitative High-Throughput drug screen in 47 multiple myeloma cell lines against the NCATS MIPE library collection: JJN3_DSMZ cell viability assay (AID 1918966; note: nearly all actives have a fitted effect of over 50% in size). Put shortly:
as §2

Regarding `CC(C)C1CCC(C(=O)N[C@H](Cc2ccccc2)C(=O)O)CC1` (stereo partly specified), the Potency result in [1], in test [2], in test [3], in test [4], in test [5] and in [6] was “inactive” throughout. In addition, the Potency entry in test [8] was “inactive”. Further, in test [7], the Potency is 16.6 µM (active).

Consider `Cc1nnc(C(=O)NC(C)(C)c2nc(C(=O)NCc3ccc(F)cc3)c(O)c(=O)n2C)o1`, for which the Potency result in [2], in [9], in [3], in test [10], in test [11] and in test [13] was “inactive” in each case. The Potency entry in test [6], in [14], in [7] and in test [8] was “inactive” each time. For the same compound, the Potency in test [12] was 7.43 µM (active).

Turning to `C[C@@H](NCCCc1cccc(C(F)(F)F)c1)c1cccc2ccccc12`, the Potency result in [1], in test [3], in test [10], in [15], in [11] and in [5] was “inactive” in each case. The Potency result in test [13], in test [6], in [14] and in [8] was “inactive” each time. In addition, the Potency in [2] is 13.2 µM (active); in test [4], 18.7 µM (active).

Take `CCCCc1oc2ccc(NS(C)(=O)=O)cc2c1C(=O)c1ccc(OCCCN(CCCC)CCCC)cc1`: the Potency in test [2] is 18.7 µM (active); in test [16], 10.5 µM (active); in [9] it was 9.35 µM (active); in [3], 18.7 µM (active); in test [10], 16.6 µM (active); in [15], 14.8 µM (active). The Potency in test [11] is 14.8 µM (active); in test [4], 9.35 µM (active); in test [17] it was 9.35 µM (active); in test [5], 14.8 µM (active); in [12], 7.43 µM (active); in [13] it was 16.6 µM (active). Further, the Potency in test [6] is 18.7 µM (active); in test [14], 20.9 µM (active); in test [7], 20.9 µM (active); in [8], 14.8 µM (active).

For the compound `CN(C)c1ccc(C(=C2C=CC(=[N+](C)C)C=C2)c2ccc(N(C)C)cc2)cc1`, the Potency in test [1] was 0.0166 µM (active); in [16] it was 0.105 µM (active); in [3] it was 0.0372 µM (active); in [10], 0.0118 µM (active); in test [11], 0.0662 µM (active); in test [4] it was 0.0093 µM (active). In addition, the Potency in test [5] was 0.166 µM (active); in test [12], 0.132 µM (active); in [13], 0.0526 µM (active); in [6], 0.0264 µM (active); in [14], 2.09 µM (active); in test [7], 0.105 µM (active). The Potency in test [8] is 0.132 µM (active).

For the compound `O=P(O)(O)C(O)(Cc1cccnc1)P(=O)(O)O`, the Potency result in test [1], in test [2], in test [3], in [4], in [6] and in test [14] was “inactive” throughout. Moreover, the Potency entry in [7] is “inactive”. In addition, in test [5], the Potency is 0.0017 µM (active).

With `NS(=O)(=O)c1cc2c(cc1Cl)NC(C(Cl)Cl)NS2(=O)=O` (stereo unspecified), the Potency entry in test [2], in test [3], in [10], in test [4], in test [18] and in test [13] was “inactive” in each case. Moreover, the Potency result in test [6], in test [14] and in test [8] was “inactive” throughout.

For the compound `CC(C)Cn1cnc2c(N)nc3ccccc3c21`, the Potency entry in test [2], in test [3], in test [10] and in [14] was “inactive” each time. The Potency is 14.8 µM (active) in test [11], 16.6 µM (active) in test [12] and 4.69 µM (active) in test [7].

As to `OC(Cn1cncn1)(Cn1cncn1)c1ccc(F)cc1F`, the Potency entry in [2], in [3], in test [10], in test [4], in [5] and in [6] was “inactive” in each case. For the same compound, the Potency entry in test [14] is “inactive”. Also, in [12], the Potency was 10.5 µM (active).

Regarding `CCCCS(=N)(=O)CCC(N)C(=O)O` (stereo unspecified), the Potency result in [2], in test [19], in test [3], in [10], in test [15] and in [11] was “inactive” each time. The Potency entry in test [4], in test [5], in test [13], in test [6], in [14] and in test [7] was “inactive” in each case. The Potency result in [8] is “inactive”.

Consider `O=C(O)C1CCCN(CCC=C(c2ccccc2)c2ccccc2)C1` (stereo unspecified), for which the Potency result in [3], in [4], in test [5], in [12], in [6] and in test [8] was “inactive” each time. Besides, the Potency was 0.0059 µM (active) in test [13] and 9.35 µM (active) in test [7].

Regarding `CCCCCCNC(=O)n1cc(F)c(=O)[nH]c1=O`, the Potency is 16.6 µM (active) in test [2]; 5.26 µM (active) in [3]; 7.43 µM (active) in test [10]; 4.69 µM (active) in test [11]; 0.332 µM (active) in test [18]; 6.62 µM (active) in test [13]. The Potency in test [6] was 11.8 µM (active); in test [7], 20.9 µM (active); in test [8] it was 4.18 µM (active). Moreover, in [14], the Potency result was “inactive”.

With `COc1ccc(C(=O)CC(=O)c2ccc(C(C)(C)C)cc2)cc1`, the Potency in test [3] is 7.43 µM (active); in test [10] it was 2.35 µM (active); in test [11] it was 2.35 µM (active); in test [4], 5.26 µM (active); in [17] it was 2.96 µM (active); in [5], 7.43 µM (active). Also, the Potency in test [12] is 4.69 µM (active); in test [6], 1.32 µM (active); in [7], 1.05 µM (active); in test [8], 2.35 µM (active). Moreover, the Potency result in test [14] is “inactive”.

As to `O=C(O)c1cn(C2CC2)c2cc(N3CCNCC3)c(F)cc2c1=O`, the Potency entry in test [2], in test [3], in [4], in [17], in [13] and in test [6] was “inactive” in each case. Besides, the Potency result in [14] and in [8] was “inactive” each time.

With `O=C(NCC1CN(c2ccc(N3CCOCC3=O)cc2)C(=O)O1)c1ccc(Cl)s1` (stereo unspecified), the Potency entry in test [2], in [3], in test [11], in test [5], in [13] and in test [6] was “inactive” each time. Moreover, the Potency entry in [14] and in [8] was “inactive” each time. Also, the Potency in [10] was 16.6 µM (active).

For the compound `CC1=NN(c2ccccc2)C(=O)C1`, the Potency entry in [2], in test [3], in test [4], in test [5], in test [13] and in [14] was “inactive” each time. The Potency entry in test [7] and in test [8] was “inactive” throughout.

For `CC(=O)[C@H]1CC[C@H]2[C@@H]3CCC4=CC(=O)CC[C@]4(C)[C@H]3CC[C@]12C`, in test [6], the Potency result is “inactive”. Moreover, the Potency in [7] was 3.72 µM (active).

`CC[C@H](NC(C)C)[C@H](O)c1ccc(O)c2[nH]c(=O)ccc12`: the Potency entry in [2], in test [3], in test [4], in test [17], in [5] and in test [6] was “inactive” in each case. Moreover, the Potency result in test [14] was “inactive”. The figures for the Potency in test [11], in test [7] and in [8] were 0.0235 µM (active), 0.235 µM (active) and 0.59 µM (active), respectively.

Values taken from PubChem BioAssay (NCATS).
